Assay results reported in PubChem BioAssay AID588432 (Broad Institute, 2011).
Calls of active or inactive are those of the source.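 Rule for the calls: active = luciferase inhibitors whose fitted dose curve gives a half-maximal potency within ten times the top tested dose; inconclusive = flat curve with 30 to 70% inhibition, or a poor fit; inactive = the rest.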

test: ADP-Glo luciferase interference without Dyrk1A, dose response, artefact control for Dyrk1A inhibitor project, biochemical, luminescence, cherry-pick, set 04 (AID 588432); settings: ADP-Glo luminescence without kinase, luciferase artifact; series mostly up to 12 µM

outcome, inactive:
CN(C)c1ccc(-c2nccc(NCc3cccs3)n2)cc1
Cc1ccc(CNc2ncnc3ccc(-c4ccoc4C)cc23)o1
Clc1ccc(CNc2nccc(-c3ccc4[nH]ncc4c3)n2)cc1Cl
CCOC(=O)c1ccc(-c2ccc3ncnc(N(C)Cc4sccc4C)c3c2)o1
c1nc(NCC2CCCC2)c2cc(-c3ccc4c(c3)OCO4)ccc2n1
O=[N+]([O-])c1cc(Nc2nccc(-c3ccc4c(c3)OCO4)n2)cc(C(F)(F)F)c1
Clc1cc(Cl)cc(CNc2nccc(-c3ccc4c(c3)OCO4)n2)c1
Cn1ccc2cc(-c3ccc4ncnc(NCc5cccc(F)c5)c4c3)ccc21
Clc1ccccc1-c1ccc2ncnc(NCc3ccc4c(c3)OCO4)c2c1
c1cc(-c2ccc3c(c2)OCO3)nc(Nc2ccc3c(c2)OCO3)n1
Cc1ccc(CN(C)c2ncnc3ccc(-c4ccc5c(c4)OCO5)cc23)o1
COc1ccc(-c2ccnc(NCc3ccc(Cl)c(Cl)c3)n2)cc1OC
c1csc(CNc2ncnc3ccc(-c4ccoc4)cc23)c1
Fc1c(-c2ccc3ncnc(NCc4cccs4)c3c2)ccc2c1OCO2
Cn1ccc2cc(-c3ccc4ncnc(NCc5ccc6c(c5)OCO6)c4c3)ccc21
FC(F)(F)c1cccc(Nc2nccc(-c3ccc4c(c3)OCO4)n2)c1
Cc1ccsc1CN(C)c1ncnc2ccc(-c3ccc(CO)o3)cc12
FC(F)(F)c1cc(Br)cc(Nc2nccc(-c3ccc4c(c3)OCO4)n2)c1
Cc1ccsc1CNc1ncnc2ccc(-c3ccc4c(c3)OCO4)cc12
Brc1ccc(CNc2nccc(-c3ccc4c(c3)OCO4)n2)cc1Br
Clc1ccc(CNc2nccc(-c3ccc4c(c3)OCCO4)n2)cc1Cl
Clc1ccc(CNc2nccc(-c3ccc4c(c3)OCO4)n2)cc1Cl
CN(Cc1cccs1)c1ncnc2ccc(-c3ccc4c(c3)OCO4)cc12
Cc1nc(CNc2ncnc3ccc(-c4ccc5c(c4)OCO5)cc23)cs1
c1cncc(CNc2nccc(-c3ccc4cn[nH]c4c3)n2)c1
CCN(Cc1cccs1)c1ncnc2ccc(-c3ccc4c(c3)OCO4)cc12
CCOC(=O)c1ccc(-c2ccc3ncnc(NCc4ccc(C)o4)c3c2)o1
Cc1csc(CN(C)c2ncnc3ccc(-c4ccc5c(c4)OCO5)cc23)n1
c1nc(NCC2CCCO2)c2cc(-c3ccc4c(c3)OCO4)ccc2n1 (centres undefined)
c1cncc(CNc2ccnc(-c3ccc4cn[nH]c4c3)n2)c1
c1csc(CNc2ncnc3ccc(-c4ccc5c(c4)OCO5)cc23)n1
Cc1noc(CN(C)c2ncnc3ccc(-c4ccc5c(c4)OCO5)cc23)n1
COc1ccc(-c2nccc(NCc3ccc(C)cc3)n2)cc1
Clc1ccc(Nc2nccc(-c3ccc4c(c3)OCO4)n2)cc1
